Unmarked numbers belong to inactive results. How the calls were made is not given here.
molecular target: Pantothenate synthetase (Mycobacterium tuberculosis (strain ATCC 25618 / H37Rv)) (UniProt P9WIL5); assay: Coupled enzyme confirmation of inhibitors against recombinant Mtb PanC (AID 375); details: coupled enzyme assay; at 10 µM, hits give high values;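 further: 0% = full reaction with vehicle and 100% = no enzyme background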
Sequence (P9WIL5 whole entry, looked up): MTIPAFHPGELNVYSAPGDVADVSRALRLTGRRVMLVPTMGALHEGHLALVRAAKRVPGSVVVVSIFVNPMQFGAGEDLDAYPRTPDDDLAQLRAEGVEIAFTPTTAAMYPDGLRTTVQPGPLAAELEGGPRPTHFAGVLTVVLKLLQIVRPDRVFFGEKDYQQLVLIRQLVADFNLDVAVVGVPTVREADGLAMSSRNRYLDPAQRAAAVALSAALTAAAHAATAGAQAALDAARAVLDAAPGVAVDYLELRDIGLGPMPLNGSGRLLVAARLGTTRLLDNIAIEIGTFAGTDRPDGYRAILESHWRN

Point of comparison: `Cn1c(=O)c2c(nc(CN3CCOCC3)n2CC(O)CO)n(C)c1=O` (stereo not given), inhibition 8%. Against it:
- Cc1nc2sc(C(c3ccco3)N3CCN(c4ccccc4F)CC3)c(O)n2n1 (stereo not given) — lower, 0%
- c1ccc(Cn2nnnc2C(c2cccs2)N2CCSCC2)cc1 (stereo not given) — lower, 0%
- Cn1nnnc1SCC1=C(C(=O)O)N2C(=O)[C@@H](NC(=O)[C@H](O)c3ccccc3)[C@H]2SC1 — lower, 0%
- Cc1c(Cc2ccccc2)sc(N)c1C(N)=O — lower, 0%
- COc1cccc2cc(C(=O)C3=C(O)C(=O)N(CCCN4CCOCC4)C3c3ccncc3)oc12 (stereo not given) — lower, 0%
- O=c1cc(CSc2nnc(COc3ccc(Cl)cc3)o2)c2ccccc2[nH]1 — lower, 3%
- Cc1cc(C)c2nc(C(F)(F)F)nc(NCCCN3CCCC3=O)c2c1 — lower, 0%
- CCn1c(SCC(=O)N2CCN(c3ccc(Cl)cc3)CC2)nc2ccccc2c1=O — lower, 0%
- C=CCn1c(SCC(=O)Nc2ccccc2OC)nnc1-c1ccco1 — lower, 4%
- O=C(O)CCc1ccc(-c2cccs2)n1NC(=O)c1ccco1 — lower, 0%
- O=C(NCc1ccc(Cl)cc1)c1ccc(COCC(F)(F)F)o1 — lower, 0%
- CCCCN(CCCC)C(=O)CN(C)S(=O)(=O)c1ccc2c(c1)n(C)c(=O)c(=O)n2C — lower, 5%
- NC1=NC(c2ccc(Cl)cc2)n2c(nc3ccccc32)N1 (stereo not given) — lower, 0%
- COc1ccc(S(=O)(=O)Cc2ccc(C(=O)N3CCN(c4ccccc4)CC3)o2)cc1 — lower, 0%
- CC1=CCC(C(C)(C)NC(=O)c2ccccc2)C/C1=N\O (stereo not given) — lower, 0%
- CN(Cc1ccccc1)c1nc2c(c(=O)[nH]c(=O)n2C)n1Cc1ccccc1Cl — lower, 3%
- CCN(CC)c1nc2nonc2nc1N(CC)CC — lower, 0%
- COc1ccc(NC(=O)Nc2cc(C)ccc2OC)cc1 — lower, 0%
- CS(=O)(=O)NCc1nnc(SCC(=O)NC2CCCCC2)n1-c1ccc(F)cc1 — lower, 0%
- CCOC(=O)Nc1ccc2c(c1)N(C(=O)OCCN(C)C)c1ccccc1CC2 — lower, 3%
- Cn1c(C(=O)N2CCN(C(=O)c3ccco3)CC2)cc2c(=O)n3ccccc3nc21 — higher, 9%
- CCC(=O)Nc1cc(C(=O)NCC2CCCN2CC)c(OC)cc1N(C)C (stereo not given) — lower, 0%
- COc1cc2[nH]c3c(=O)n(CCN(C(C)C)C(C)C)cnc3c2cc1OC — higher, 10%
- CC(=O)N1CCN(C(C)=O)C1c1ccccc1 — lower, 2%
- CCn1nccc1C(=O)Nc1cc(Cl)ccc1Cl — lower, 0%
- O=C(CN1C(=O)NC(Cc2ccccc2)C1=O)Nc1ccccc1 (stereo not given) — lower, 0%
- CCn1nnc(NC(=O)c2cc3ccccc3o2)n1 — lower, 0%
- COc1cc2c(cc1OC)-c1cc(Nc3ccc4c(c3)OCCO4)nc(=O)n1CC2 — lower, 2%
- NC(=O)c1cccc(S(=O)(=O)N2CCCCC2)c1 — lower, 0%
- COC(=O)CSc1nnc(-c2cccs2)n1-c1ccc(Cl)cc1 — lower, 4%
- O=C(NCCc1ccccc1)c1cc(-c2ccco2)on1 — lower, 5%
- CCOc1ccc(S(=O)(=O)N2CCN(C(=O)c3cccn3C)CC2)cc1 — lower, 0%
- CCOC(=O)N1CCN(C(c2ccc(Cl)cc2)c2sc3nc(C)nn3c2O)CC1 (stereo not given) — lower, 0%
- Cc1ccc(NC(=O)C2CC=CCC2C(=O)N2CCCCC2)cc1 (stereo not given) — lower, 0%
- CCOC(=O)c1c(C)oc2c1c(C(c1ccncc1)N1CCOCC1)c(O)c1ccccc12 (stereo not given) — lower, 0%
- Cc1sc2ncnc(OCC(=O)N3CCN(S(=O)(=O)c4ccc(Cl)cc4)CC3)c2c1C — lower, 0%
- CCOc1ccc(S(=O)(=O)NCC2CCCO2)c2cccnc12 (stereo not given) — lower, 0%
- Cc1ccc(S(=O)(=O)n2nc(OC(=O)c3ccco3)cc2N)cc1 — lower, 2%
- O=C1c2ccccc2C(Nc2cccnc2)N1Cc1ccccc1Cl (stereo not given) — lower, 0%
